Laboratory results published in PubChem BioAssay (NCATS).
Where “and” joins values, the source holds several entries; their conditions need not be identical. Equal values may be shown once. Inconclusive results are not listed. The source holds several records for some structures; these can differ, active in one and inactive in another. Calls of active or inactive are those of the source. Unless noted, calls come from the whole dose curve; as a rule, active = well fitted curve in the direction sought with a large enough effect; inconclusive = small, poorly fitted or top-dose-only effect, or another doubt; inactive = no such curve, though single readings can be large; an effect the other way counts as inactive or inconclusive.

Key:
[1] = biological target: Guanine nucleotide-binding protein G(i) subunit alpha-1 (Homo sapiens) (UniProt P63096); assay: qHTS Assay for Inhibitors of RGS12 GoLoco Motif Activity (Green Fluorophore) (AID 879);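 note: negative values mean loss of peptide binding seen as reduced polarization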
Chain of Guanine nucleotide-binding protein G(i) subunit alpha-1 (Homo sapiens) (P63096 whole entry, looked up): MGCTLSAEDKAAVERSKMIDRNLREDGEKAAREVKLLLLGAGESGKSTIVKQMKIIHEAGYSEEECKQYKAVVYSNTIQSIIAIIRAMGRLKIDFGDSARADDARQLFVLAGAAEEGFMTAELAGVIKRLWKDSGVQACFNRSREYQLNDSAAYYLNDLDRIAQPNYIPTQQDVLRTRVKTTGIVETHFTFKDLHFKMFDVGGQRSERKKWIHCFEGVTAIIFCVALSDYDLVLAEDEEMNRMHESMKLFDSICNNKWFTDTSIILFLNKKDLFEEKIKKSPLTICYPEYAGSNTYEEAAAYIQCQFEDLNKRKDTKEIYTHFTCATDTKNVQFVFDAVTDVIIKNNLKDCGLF
How it was run: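 Fluorescence polarization assay: 50 nM Gαi1 with 10 nM FITC-labeled RGS12 GoLoco peptide in 10 mM Tris pH 7.5, 150 mM NaCl, 0.1 mM GDP, 0.05% NP40, 10 min at room temperature with compound.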

[2] = biological target: Cytochrome P450 3A4 (Homo sapiens) (UniProt P08684); assay: qHTS Assay for Activators of Cytochrome P450 3A4 (AID 885); note: nearly all actives have a fitted effect of over 65% in size; note: potency is the fitted concentration of half-maximal effect
Chain of Cytochrome P450 3A4 (Homo sapiens) (P08684 whole entry, looked up): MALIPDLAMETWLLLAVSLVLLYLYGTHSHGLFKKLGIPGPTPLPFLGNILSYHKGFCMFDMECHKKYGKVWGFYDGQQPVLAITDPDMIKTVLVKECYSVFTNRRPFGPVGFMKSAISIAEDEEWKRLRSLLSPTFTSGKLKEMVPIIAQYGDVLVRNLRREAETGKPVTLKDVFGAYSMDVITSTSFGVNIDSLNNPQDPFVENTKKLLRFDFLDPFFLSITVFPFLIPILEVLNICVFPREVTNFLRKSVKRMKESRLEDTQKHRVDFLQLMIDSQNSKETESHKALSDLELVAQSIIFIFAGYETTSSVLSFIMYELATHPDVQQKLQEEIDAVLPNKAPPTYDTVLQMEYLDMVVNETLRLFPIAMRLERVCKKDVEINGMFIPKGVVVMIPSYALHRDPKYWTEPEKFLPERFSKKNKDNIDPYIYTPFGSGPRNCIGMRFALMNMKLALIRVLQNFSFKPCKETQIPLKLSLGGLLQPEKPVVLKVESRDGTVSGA
How it was run: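 Human CYP3A4 (20 nM) with Luciferin-PPXE at 25 uM (its KM) in 200 mM KPO4; 10 min compound preincubation, then NADPH regeneration and 60 min reaction at RT. Luciferin read by luminescence; normalized to 57 uM ketoconazole full inhibition.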

[3] = qHTS Assay for Identification of Small Molecule Antagonists for NFkB Signaling Pathway (AID 895; active = well fitted inhibition curve with a large enough effect in the signal ratio, with a control signal flat, not every such curve was filed as active; the % refers to the signal ratio)
How it was run: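 NFkB-bla ME-180 cervical carcinoma cells with beta-lactamase reporter under NFkB response element; compounds added, then TNF alpha at 10 pM final (EC50), 5 h at 37 C. LiveBLAzer substrate 2 h, room temperature; emission 460/530 nm at 405 nm excitation.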

[4] = qHTS Assay for Identification of Small Molecule Agonists for Thrombopoietin (TPO) Signaling Pathway (AID 917)
How it was run: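 IL-3-dependent murine pro-B Ba/F3 cells, stably transfected with human TPO receptor and GpIIb-promoter luciferase, are incubated 24 hrs at 37 C with test compound and 26 pM TPO; luciferase signal is read after 10 min at room temperature.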

[5] = biological target: Muscarinic acetylcholine receptor M1 (Rattus norvegicus) (UniProt P08482); assay: qHTS Assay for Antagonists of Acetylcholine Muscarinic M1 Receptor: Kinetic Measurement of Intracellular Calcium Response (AID 943); note: nearly all actives have a fitted effect of over 75% in size; note: potency is the fitted concentration of half-maximal effect
Chain of Muscarinic acetylcholine receptor M1 (Rattus norvegicus) (P08482 whole entry, looked up): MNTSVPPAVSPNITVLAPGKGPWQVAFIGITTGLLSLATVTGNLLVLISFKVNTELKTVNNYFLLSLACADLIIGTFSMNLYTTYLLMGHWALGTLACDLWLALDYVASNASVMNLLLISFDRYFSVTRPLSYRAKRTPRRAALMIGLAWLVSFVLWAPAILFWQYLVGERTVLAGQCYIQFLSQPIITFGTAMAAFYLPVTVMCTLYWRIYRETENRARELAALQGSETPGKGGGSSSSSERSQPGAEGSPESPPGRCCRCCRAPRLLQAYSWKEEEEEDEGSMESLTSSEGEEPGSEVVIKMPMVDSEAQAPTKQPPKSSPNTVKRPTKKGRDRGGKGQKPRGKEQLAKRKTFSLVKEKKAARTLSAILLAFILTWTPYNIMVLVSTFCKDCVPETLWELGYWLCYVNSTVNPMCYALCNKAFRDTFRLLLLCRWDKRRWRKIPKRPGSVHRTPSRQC
How it was run: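 Intracellular calcium flux, recorded with Fluo-4 in a kinetic plate reader, served as signal; the response to carbachol at EC80 (100 nM final) was taken as maximal over minimal fluorescence after a 10 min compound pre-incubation in rat M1-CHO cells.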

[6] = biological target: Muscarinic acetylcholine receptor M1 (Rattus norvegicus) (UniProt P08482); assay: qHTS Assay for Antagonists of Acetylcholine Muscarinic M1 Receptor: Measurement of IP-One Response (AID 944); note: nearly all actives have a fitted effect of over 75% in size
How it was run: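 Steps: plate transfected CHO-M1 cells overnight; add test compound, 10 min; add carbachol (200 nM, EC80) in stimulation buffer with LiCl; incubate 30 min; add labelled IP1 tracer and anti-IP1 antibody in lysis buffer; read HTRF after 10 min.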

[7] = biological target: Pyruvate kinase (Leishmania mexicana) (UniProt Q27686); assay: qHTS Validation Assay for Inhibitors of Leishmania Mexicana Pyruvate Kinase (AID 945)
Chain of Pyruvate kinase (Leishmania mexicana) (Q27686 2-499 E452W): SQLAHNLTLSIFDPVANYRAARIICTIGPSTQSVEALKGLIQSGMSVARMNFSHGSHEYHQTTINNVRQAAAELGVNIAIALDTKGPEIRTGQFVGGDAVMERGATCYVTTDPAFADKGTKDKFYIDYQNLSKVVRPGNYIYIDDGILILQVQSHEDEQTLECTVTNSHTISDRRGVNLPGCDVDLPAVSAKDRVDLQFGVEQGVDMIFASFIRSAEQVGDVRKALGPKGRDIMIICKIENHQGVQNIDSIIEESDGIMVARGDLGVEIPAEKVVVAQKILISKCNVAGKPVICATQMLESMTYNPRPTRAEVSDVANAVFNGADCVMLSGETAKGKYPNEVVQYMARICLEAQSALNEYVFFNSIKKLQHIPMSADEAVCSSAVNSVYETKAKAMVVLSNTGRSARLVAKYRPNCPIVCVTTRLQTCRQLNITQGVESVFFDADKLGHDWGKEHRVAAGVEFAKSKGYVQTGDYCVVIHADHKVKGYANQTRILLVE
How it was run: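 Purified LmPYK (E451W mutant, 0.2 nM) was incubated 1 h at room temperature with 0.5 mM PEP and 0.1 mM ADP in 50 mM imidazole pH 7.2, 50 mM KCl, 7 mM MgCl2; ATP formed was read by PKLight luminescence, normalized to DMSO wells.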

[8] = biological target: Cytochrome P450 2D6 (Homo sapiens) (UniProt P10635); assay: qHTS Assay for Inhibitors and Substrates of Cytochrome P450 2D6 (AID 891); note: nearly all actives have a fitted effect of over 60% in size; note: potency is the fitted concentration of half-maximal effect
Chain of Cytochrome P450 2D6 (Homo sapiens) (P10635 whole entry, looked up): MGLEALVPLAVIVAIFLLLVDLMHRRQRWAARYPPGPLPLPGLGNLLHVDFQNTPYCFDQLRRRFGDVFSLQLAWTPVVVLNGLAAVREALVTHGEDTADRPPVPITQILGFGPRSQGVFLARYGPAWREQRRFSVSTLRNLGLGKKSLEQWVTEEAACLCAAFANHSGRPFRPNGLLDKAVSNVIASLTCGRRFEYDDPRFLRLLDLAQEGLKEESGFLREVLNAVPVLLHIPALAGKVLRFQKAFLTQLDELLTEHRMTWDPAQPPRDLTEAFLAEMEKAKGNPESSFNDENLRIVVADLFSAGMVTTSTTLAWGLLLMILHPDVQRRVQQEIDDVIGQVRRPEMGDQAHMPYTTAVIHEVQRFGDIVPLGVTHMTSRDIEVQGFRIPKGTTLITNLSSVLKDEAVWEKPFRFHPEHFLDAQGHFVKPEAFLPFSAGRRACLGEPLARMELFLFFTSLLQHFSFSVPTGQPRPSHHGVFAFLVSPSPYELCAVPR
How it was run: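 Human CYP2D6 (5 nM) with 30 uM Luciferin-ME EGE (at Km) in 100 mM KPO4, compound preincubated 10 min, then NADPH regeneration system for 60 min at room temperature. Luciferin read by luminescence; normalized to 1.43 uM quinidine.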

[9] = biological target: Cytochrome P450 2C19 (Homo sapiens) (UniProt P33261); assay: qHTS Assay for Inhibitors and Substrates of Cytochrome P450 2C19 (AID 899); note: nearly all actives have a fitted effect of over 60% in size
Chain of Cytochrome P450 2C19 (Homo sapiens) (P33261 whole entry, looked up): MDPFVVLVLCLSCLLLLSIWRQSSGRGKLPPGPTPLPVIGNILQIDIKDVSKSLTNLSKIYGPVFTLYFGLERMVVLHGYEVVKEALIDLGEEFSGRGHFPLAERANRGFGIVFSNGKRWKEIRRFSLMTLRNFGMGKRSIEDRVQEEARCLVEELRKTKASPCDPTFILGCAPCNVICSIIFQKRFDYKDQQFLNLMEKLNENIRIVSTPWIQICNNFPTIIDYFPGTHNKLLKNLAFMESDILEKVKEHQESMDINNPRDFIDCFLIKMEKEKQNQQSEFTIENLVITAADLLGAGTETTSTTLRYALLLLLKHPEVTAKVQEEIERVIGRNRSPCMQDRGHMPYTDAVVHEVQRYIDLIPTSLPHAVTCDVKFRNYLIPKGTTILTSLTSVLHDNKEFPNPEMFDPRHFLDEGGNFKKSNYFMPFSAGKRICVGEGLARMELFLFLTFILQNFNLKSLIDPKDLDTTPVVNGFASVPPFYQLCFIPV
How it was run: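 In 50mM KPO4, the reaction held 5nM enzyme and KM-level (10uM) Luciferin-H EGE; it ran 60 min at 37C after NADPH regeneration and a 10 min compound preincubation. Luminescence values were scaled to 57uM ketoconazole as complete inhibition.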

[10] = Confirmation and Secondary Assay for Modulators of Hemoglobin Beta Chain Splicing at IVS2 654 locus (AID 910);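 note: per-well total GFP intensity by laser scanning cytometry after 2-day treatment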;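 note: potency is the fitted concentration of half-maximal effect; potency of activators that raise GFP signal by restoring correct splicing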
How it was run: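 HeLa cells stably carrying EGFP interrupted by mutant beta-globin IVS2-654 intron (CMV-driven) were treated with compound for 2 days at 37C; corrected splicing was scored as total peak GFP intensity per well (488 nm excitation, 500-520 nm emission).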

[11] = Confirmation and Secondary Assay for Modulators of Hemoglobin Beta Chain Splicing at IVS2 705 locus (AID 930);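 note: HeLa cells stably expressing the EGFP-705 splicing reporter; series mostly up to about 46 µM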
How it was run: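 Restored EGFP fluorescence after 2-day compound exposure reports splicing correction in IVS2-705 EGFP reporter HeLa cells; positive control was 500 nM splice-blocking PNA oligo. Signal measured as well total peak GFP intensity (488 nm excitation).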

[12] = qHTS Assay for Identification of Small Molecule Antagonists for Thrombopoietin (TPO) Signaling Pathway (AID 918); details: TPO-dependent cell signaling reporter, antagonist mode; note: potency is the fitted concentration of half-maximal effect; nearly all actives have a fitted effect of over 60% in size
How it was run: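 First, Ba/F3 reporter cells expressing human TPO receptor were held overnight without IL-3. Next, compound and 26 pM TPO were added. After 24 hrs incubation at 37 C, luciferase luminescence under the Glycoprotein IIb promoter was recorded.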

Measured: Potency

COc1ccc(C2CNC(=O)C2)cc1OC1CCCC1 (centres undefined)
inactive: [1] | [2] | [3] | [4] | [5] | [6] | [7]

NC(=O)OCC(COC(N)=O)c1ccccc1
inactive and 794 nM (active): [8]
inactive: [1] | [3] | [9] | [4] | [6] | [7]

CN1CCN(C2=Nc3cc(Cl)ccc3Nc3ccccc32)CC1
inactive: [1] | [10] | [4] | [11] | [7]

CN(C)c1nc(N(C)C)nc(N(C)C)n1
inactive: [1] | [3] | [10] | [4] | [11] | [7]

CN1CCN(CCCN2c3ccccc3Sc3ccc(Cl)cc32)CC1
inactive: [1] | [10] | [11] | [7]
active: [8] 398 nM and 794 nM

C[C@](N)(Cc1ccc(O)c(O)c1)C(=O)O
inactive: [1] | [2] | [3] | [4] | [7]

NC12CC3CC(CC(C3)C1)C2
inactive: [1] | [10] | [4] | [11]

NCCc1cnc[nH]1
inactive: [1] | [10] | [4] | [11] | [5] | [6] | [7]

CN(C)CCOC(c1ccccc1)c1ccccc1
inactive: [1] | [10] | [11] | [7]

CC(C(=O)O)c1cccc(C(=O)c2ccccc2)c1 (centres undefined)
inactive: [10] | [11]

Nc1nc2c(ncn2COC(CO)CO)c(=O)[nH]1
inactive: [1] | [4] | [7]

OCCN1CCN(CCCN2c3ccccc3Sc3ccc(C(F)(F)F)cc32)CC1
inactive: [1] | [10] | [11] | [7]

NC(=O)NO
inactive: [1] | [10] | [4] | [11] | [7]

COc1cc2nc(N(C)CCCNC(=O)C3CCCO3)nc(N)c2cc1OC (centres undefined)
inactive: [10] | [11]

CC(=O)OCC(CCn1cnc2cnc(N)nc21)COC(C)=O
inactive: [10] | [11]

CC12CC3CC(C)(C1)CC(N)(C3)C2
inactive: [10] | [11]

CCOC(=O)Nc1ccc(NCc2ccc(F)cc2)nc1N
inactive: [1] | [4] | [5] | [6] | [7]

COc1ccccc1OCC(O)CN1CCN(CC(=O)Nc2c(C)cccc2C)CC1 (centres undefined)
inactive: [10] | [11]

CN(C)C(=O)C(CCN1CCC(O)(c2ccc(Cl)cc2)CC1)(c1ccccc1)c1ccccc1
inactive: [1] | [10] | [11] | [7]

CC[C@@]1(O)C(=O)OCc2c1cc1n(c2=O)Cc2cc3c(CN(C)C)c(O)ccc3nc2-1
inactive: [11]
active: [10] 12.6 µM

COc1cc2nc(N3CCN(C(=O)c4ccco4)CC3)nc(N)c2cc1OC
inactive: [8]
active: [2] 12.6 µM

CCC1(C)CC(=O)NC1=O (centres undefined)
inactive: [10] | [11]

COc1ccccc1OCCNCC(O)COc1cccc2[nH]c3ccccc3c12 (centres undefined)
inactive: [10] | [11]

NC(CO)C(=O)NNCc1ccc(O)c(O)c1O (centres undefined)
inactive: [10] | [11]

O=C(c1ccc(OCCN2CCCCC2)cc1)c1c(-c2ccc(O)cc2)sc2cc(O)ccc12
inactive: [7]
active: [12] 15.8 µM

Cc1ccc(C(=O)Nc2ccc(S(=O)(=O)O)c3cc(S(=O)(=O)O)cc(S(=O)(=O)O)c23)cc1NC(=O)c1cccc(NC(=O)Nc2cccc(C(=O)Nc3cc(C(=O)Nc4ccc(S(=O)(=O)O)c5cc(S(=O)(=O)O)cc(S(=O)(=O)O)c45)ccc3C)c2)c1
active: [5] 1.58 µM
inactive: [1] | [10] | [11] | [6] | [7]

CC1COc2c(N3CCN(C)CC3)c(F)cc3c(=O)c(C(=O)O)cn1c23 (centres undefined)
inactive: [10] | [11]

O=C(CCCN1CCC(O)(c2ccc(Cl)cc2)CC1)c1ccc(F)cc1
inactive: [1] | [10] | [11] | [7]

CN(Cc1cnc2nc(N)nc(N)c2n1)c1ccc(C(=O)N[C@@H](CCC(=O)O)C(=O)O)cc1
inactive: [1] | [4] | [7]

CCCNCC(O)COc1ccccc1C(=O)CCc1ccccc1 (centres undefined)
inactive: [10] | [11]

CNCCCC12CCC(c3ccccc31)c1ccccc12
inactive: [1] | [10] | [11] | [7]

CN1CCN2c3ccccc3Cc3ccccc3C2C1 (centres undefined)
inactive: [2] | [10] | [11]

CCOC(=O)c1ncn2c1CN(C)C(=O)c1cc(F)ccc1-2
inactive: [8] | [9] | [4] | [7]

Cc1cnc(C(=O)NCCc2ccc(S(=O)(=O)NC(=O)NC3CCCCC3)cc2)cn1
inactive: [1] | [4] | [7]

CN(C)C(=N)N=C(N)N
inactive: [10] | [11]

CCCCc1oc2ccccc2c1C(=O)c1cc(I)c(OCCN(CC)CC)c(I)c1
inactive: [1] | [10] | [11] | [6] | [7]

CC[N+](CC)(CC)CCOc1cccc(OCC[N+](CC)(CC)CC)c1OCC[N+](CC)(CC)CC
inactive: [1] | [4] | [7]
